From PubChem BioAssay (NCI)
The panel holds about 79,000 compounds, 15% with a hit somewhere; the sample as a whole holds those more often. Active and inactive are the calls of the source. Cut-off read from the data, not from the text of the source: active = growth inhibition above about 70%; inactive = the rest.

Experiments:
[1] = NCI Yeast Anticancer Drug Screen. Data for the rad52 strain (AID 147);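 note: 0% = growth of vehicle-treated control cultures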; settings: S. cerevisiae rad52 mutant growth inhibition, active compounds read high
In short: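 Vehicle-treated cultures served as the reference for growth inhibition of compound-exposed yeast bearing a DNA repair mutation.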

[2] = NCI Yeast Anticancer Drug Screen. Data for the wt1 strain (AID 149);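 note: 0% = growth of vehicle-treated wt1 cultures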; settings: S. cerevisiae wt1 strain (SPY 50644) growth inhibition, active compounds read high
In short: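 Growth inhibition read against vehicle controls after compound exposure of the wt1 yeast strain.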

[3] = NCI Yeast Anticancer Drug Screen. Data for the rad50EPP+ strain (AID 151);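 note: 0% = growth of vehicle-treated control cultures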; settings: S. cerevisiae rad50 mutant strain, active compounds read high
In short: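 In this screen, rad50EPP+ yeast were exposed to compounds. Growth inhibition was scored against vehicle-treated controls.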

[4] = NCI Yeast Anticancer Drug Screen. Data for the mgt1 strain (AID 153); settings: S. cerevisiae mgt1 mutant growth inhibition, active compounds read high
In short: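 mgt1 strain exposed; growth vs vehicle control recorded as inhibition.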

[5] = NCI Yeast Anticancer Drug Screen. Data for the rad50 strain (AID 155);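 note: 0% = growth of vehicle-only cultures of the same strain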; settings: S. cerevisiae rad50 strain growth inhibition, active compounds read high
In short: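 Readout: growth inhibition relative to vehicle-treated cultures. Compound exposure was carried out in a genetically defined yeast strain deficient in DNA damage repair.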

[6] = NCI Yeast Anticancer Drug Screen. Data for the mec2-1 strain (AID 157); settings: S. cerevisiae mec2-1 strain, active compounds read high
In short: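 Vehicle-treated cultures served as reference for growth inhibition of compound-exposed mec2-1 yeast.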

[7] = NCI Yeast Anticancer Drug Screen. Data for the rad14 strain (AID 159);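 note: 0% = growth of vehicle-treated control cultures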; settings: S. cerevisiae rad14 strain growth inhibition, active compounds read high
In short: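 Growth inhibition vs vehicle controls; genetically altered yeast strain (DNA damage repair defect) treated with test compounds.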

[8] = NCI Yeast Anticancer Drug Screen. Data for the sgs1 mgt1 strain (AID 161);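 note: 0% = growth of cultures given vehicle only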; settings: S. cerevisiae sgs1 mgt1 strain, active compounds read high
In short: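 Mutant yeast exposed to compound; growth scored against vehicle-only wells.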

[9] = NCI Yeast Anticancer Drug Screen. Data for the CLN2oe strain (AID 163);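 note: 0% = growth of vehicle-only control cultures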; settings: S. cerevisiae CLN2oe strain, active compounds read high
In short: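 Inhibition relative to vehicle-treated yeast is reported. Cells: strain with genetic alteration in cell-cycle control, grown with compound.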

[10] = NCI Yeast Anticancer Drug Screen. Data for the cln2 rad14 strain (AID 165);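 note: 0% = growth equal to vehicle treated cultures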; settings: S. cerevisiae cln2 rad14 strain, active compounds read high
In short: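 Each compound was tested on cln2 rad14 yeast. Inhibition of growth was calculated against vehicle-exposed controls.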

[11] = NCI Yeast Anticancer Drug Screen. Data for the bub3 strain (AID 167); settings: S. cerevisiae bub3 mutant strain, active compounds read high
In short: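 Readout: yeast growth inhibition, expressed relative to vehicle-only wells. The test organism is a mutant strain from a panel with lesions in DNA repair or checkpoint genes.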

[12] = NCI Yeast Anticancer Drug Screen. Data for the wt2 strain (AID 169);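 note: 0% = growth of vehicle-treated yeast cultures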; settings: S. cerevisiae wt2 strain growth inhibition, active compounds read high
In short: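 Inhibition of yeast growth was determined after compound treatment, normalised to controls receiving only vehicle.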

[13] = NCI Yeast Anticancer Drug Screen. Data for the mlh1 strain (AID 171);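 note: 0% = growth of vehicle-treated control cultures of the same strain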; settings: S. cerevisiae mlh1 strain growth inhibition, active compounds read high
In short: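 Vehicle-normalised growth inhibition of a repair- or checkpoint-altered yeast strain following compound treatment.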

[14] = NCI Yeast Anticancer Drug Screen. Data for the sgs1 strain (AID 173);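 note: 0% = growth of vehicle-only control cultures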; settings: S. cerevisiae sgs1 mutant, active compounds read high
In short: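 Screen format: yeast with repair or checkpoint alterations, compound exposure, growth read relative to vehicle.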

[15] = NCI Yeast Anticancer Drug Screen. Data for the mlh1 rad18 strain (AID 175); settings: S. cerevisiae mlh1 rad18 strain growth inhibition, active compounds read high
In short: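 Vehicle-treated cultures served as the reference for growth inhibition in a yeast strain carrying DNA damage repair alterations exposed to each compound.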

[16] = at 5.0 µM (retest, dose inferred, filed as 0.5)
[17] = at 50.0 µM (retest, dose inferred, filed as 5.0)

Measured: growth inhibition

O=C1Nc2ccc(Br)cc2C1=Nc1cccnc1
active: [11]; [17] 94% | [11]; at 50.0 µM 86.6% | [11]; at 100.0 µM 82%
inactive: [1]; at 1.2 µM -23% | [1]; at 3.7 µM -36% | [1]; at 11.0 µM -40% | [1]; at 33.0 µM -32% | [1]; at 100.0 µM -40% | [2]; at 1.2 µM -25% | [2]; at 3.7 µM -20% | [2]; at 11.0 µM -17% | [2]; at 33.0 µM -8% | [2]; at 100.0 µM -24% | [3]; at 1.2 µM 3% | [3]; at 3.7 µM -9% | [3]; at 11.0 µM -8% | [3]; at 33.0 µM -3% | [3]; at 100.0 µM 16% | [4]; at 1.2 µM -33% | [4]; at 3.7 µM -27% | [4]; at 11.0 µM -36% | [4]; at 33.0 µM -19% | [4]; at 100.0 µM -14% | [5]; at 1.2 µM -41% | [5]; at 3.7 µM -42% | [5]; [16] 52% | [5]; at 11.0 µM -36% | [5]; at 33.0 µM -25% | [5]; [17] 49% | [5]; at 50.0 µM 31.9% | [5]; at 100.0 µM -13% | [6]; at 1.2 µM -54% | [6]; at 3.7 µM -51% | [6]; [16] 47% | [6]; at 11.0 µM -41% | [6]; at 33.0 µM -31% | [6]; [17] 53% | [6]; at 50.0 µM 39.2% | [6]; at 100.0 µM -12% | [7]; at 1.2 µM -55% | [7]; at 3.7 µM -61% | [7]; at 11.0 µM -60% | [7]; at 33.0 µM -48% | [7]; at 100.0 µM -47% | [8]; [16] -3% | [8]; [17] 32% | [8]; at 50.0 µM 37.5% | [9]; at 1.2 µM -5% | [9]; at 3.7 µM 3% | [9]; at 11.0 µM -18% | [9]; at 33.0 µM -8% | [9]; at 100.0 µM 1% | [10]; [16] 32% | [10]; [17] 27% | [10]; at 50.0 µM 10.4% | [11]; at 1.2 µM -53% | [11]; at 3.7 µM -47% | [11]; [16] 33% | [11]; at 11.0 µM -38% | [11]; at 33.0 µM 10% | [12]; at 1.2 µM -21% | [12]; at 3.7 µM -24% | [12]; at 11.0 µM -20% | [12]; at 33.0 µM -30% | [12]; at 100.0 µM -27% | [13]; at 1.2 µM -25% | [13]; at 3.7 µM -15% | [13]; at 11.0 µM -42% | [13]; at 33.0 µM -39% | [13]; at 100.0 µM -31% | [14]; at 1.2 µM -32% | [14]; at 3.7 µM -41% | [14]; at 11.0 µM -21% | [14]; at 33.0 µM -29% | [14]; at 100.0 µM -18% | [15]; [16] 31% | [15]; [17] 46% | [15]; at 50.0 µM 35.4%

O=C1C[C@H]2[C@H](c3ccc(Br)cc3)[C@H]3C(=O)c4ccccc4NC(=O)[C@@H]3[C@@]2(O)c2ccccc2N1
inactive: [1]; at 1.2 µM 5% | [1]; at 3.7 µM 7% | [1]; at 11.0 µM 8% | [1]; at 33.0 µM 38% | [1]; at 100.0 µM 33% | [2]; at 1.2 µM 6% | [2]; at 3.7 µM 10% | [2]; at 11.0 µM 11% | [2]; at 33.0 µM 14% | [2]; at 100.0 µM 16% | [3]; at 1.2 µM 0% | [3]; at 3.7 µM 2% | [3]; at 11.0 µM 3% | [3]; at 33.0 µM 3% | [3]; at 100.0 µM 3% | [4]; at 1.2 µM 5% | [4]; at 3.7 µM 11% | [4]; at 11.0 µM 12% | [4]; at 33.0 µM 45% | [4]; at 100.0 µM 36% | [5]; at 1.2 µM 3% | [5]; at 3.7 µM 6% | [5]; [16] -12% | [5]; at 11.0 µM 9% | [5]; at 33.0 µM 35% | [5]; [17] 14% | [5]; at 100.0 µM 35% | [6]; at 1.2 µM 9% | [6]; at 3.7 µM 11% | [6]; [16] 14% | [6]; at 11.0 µM 15% | [6]; at 33.0 µM 33% | [6]; [17] 19% | [6]; at 100.0 µM 33% | [7]; at 1.2 µM 6% | [7]; at 3.7 µM 9% | [7]; at 11.0 µM 16% | [7]; at 33.0 µM 32% | [7]; at 100.0 µM 27% | [8]; [16] -3% | [8]; [17] 2% | [9]; at 1.2 µM 9% | [9]; at 3.7 µM 16% | [9]; at 11.0 µM 16% | [9]; at 33.0 µM 38% | [9]; at 100.0 µM 38% | [10]; [16] -7% | [10]; [17] 27% | [11]; at 1.2 µM 3% | [11]; at 3.7 µM 7% | [11]; [16] 7% | [11]; at 11.0 µM 9% | [11]; at 33.0 µM 19% | [11]; [17] 56% | [11]; at 100.0 µM 23% | [12]; at 1.2 µM 6% | [12]; at 3.7 µM 11% | [12]; at 11.0 µM 15% | [12]; at 33.0 µM 28% | [12]; at 100.0 µM 30% | [13]; at 1.2 µM 6% | [13]; at 3.7 µM 12% | [13]; at 11.0 µM 14% | [13]; at 33.0 µM 32% | [13]; at 100.0 µM 29% | [14]; at 1.2 µM 8% | [14]; at 3.7 µM 17% | [14]; at 11.0 µM 26% | [14]; at 33.0 µM 44% | [14]; at 100.0 µM 39% | [15]; [16] 36% | [15]; [17] 54%
active: [5]; at 50.0 µM 96.8% | [6]; at 50.0 µM 97.8% | [8]; at 50.0 µM 96.4% | [10]; at 50.0 µM 97% | [11]; at 50.0 µM 72% | [15]; at 50.0 µM 97.8%
